The list is not random: actives were taken first. Their share in the collection is about 19%.
IL-1B inflam inh = qHTS for Inhibitors of Inflammasome Signaling: IL-1-beta AlphaLISA Primary Screen | AID 743279, 2014 | activity change, % at 57.5 µM | hit rate 4.7% among 360,000 | THP-1 LPS/ATP IL-1B secretion, AlphaLISA, 16 h; active compounds read low; in the data active means activity change below about -50%; inconclusive means mostly about -30% to -49%
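THP-1 cells pretreated 1 hr with compounds (up to 57.5 uM final), then stimulated with LPS (250 ng/mL final) plus ATP (1.25 mM final); secreted IL-1B measured by AlphaLISA after 16 hr, decreased signal indicating inhibition.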
ELG1 DNA repair = qHTS screen for small molecules that inhibit ELG1-dependent DNA repair in human embryonic kidney (HEK293T) cells expressing luciferase-tagged ELG1; Potency, µM (doses to about 46.1 µM), usual class: inhibitors; hit rate 2.3% among 330,000; AID 504467, 2011; HEK293T ELG1-luciferase reporter, luminescence, 16 h; DNA damage induced by 5-fluorouridine; further: nearly all actives have a fitted effect of over 55% in size
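HEK293T cells expressing luciferase-tagged ELG1 (2,000/well) received 5-Fluorouridine plus compound or DMSO for 16 hr at 37 °C. Luciferase was read by ONE-Glo luminescence after 30 min at room temperature.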
HT1080-NT tox = qHTS for induction of synthetic lethality in tumor cells producing 2HG: qHTS for the HT-1080-NT fibrosarcoma cell line; HT-1080-NT fibrosarcoma viability, CellTiter-Glo ATP luminescence, 48 h; Potency, µM (series often up to 46.1 µM), hits mostly cytotoxic; hit rate 1.6% among 360,000;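 further: NT is the 2HG producing partner of a matched IDH1 knockdown line; nearly all actives have a fitted effect of over 55% in size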
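Toxicity toward the 2HG-producing NT line was scored as %Activity, normalised to DMSO and no-cell wells, from CellTiter-Glo luminescence after 48 hours' treatment.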
DT40 TDP1 CPT = qHTS for Inhibitors of human tyrosyl-DNA phosphodiesterase 1 (TDP1): qHTS in cells in presence of CPT; hit rate 12% among 420,000; AID 686979, 2013; chicken DT40 Tdp1-/-;hTDP1 cells + 20 nM CPT, ATP luminescence, 48 h; Potency, µM (top dose mostly 46.2 µM), hits mostly inhibitors; further: nearly all actives have a fitted effect of over 55% in size
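Chicken DT40 Tdp1-/- cells stably complemented with human TDP1 were seeded at 400 cells/well in medium containing 20 nM camptothecin, exposed to pin-transferred compounds, and grown at 37 °C for at least 48 hr. Viability was read as ATP luminescence.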
HT1080 IDH1KD tx = qHTS for induction of synthetic lethality in tumor cells producing 2HG: qHTS for the HT-1080-IDH1KD cell line; HT-1080 IDH1 knockdown viability, ATP luminescence, 48 h; Potency, µM (titrated, usually from 46.1 µM), actives largely listed as cytotoxic; hit rate 2% among 360,000; AID 686971, 2013
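Viability of IDH1-knockdown HT-1080 fibrosarcoma cells was assessed by CellTiter-Glo after 48 h at 37 °C with titrated compound; concentration-effect curves were classified by fit quality and response size.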
TDP1 cell noCPT = qHTS for Inhibitors of human tyrosyl-DNA phosphodiesterase 1 (TDP1): qHTS in cells in absence of CPT | hit rate 15% among 420,000 | AID 686978, 2013 | DT40 Tdp1-/- hTDP1 cells, no CPT, ATP luminescence, 48 h | Potency, µM (titrated, usually from 46.2 µM), most hits filed as inhibitors; further: nearly all actives have a fitted effect of over 55% in size
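Cells were dispensed at 400 per well, compounds added by pin tool, plates incubated ≥48 hr at 37 °C, then CellTiter-Glo added for 30 min at room temperature before luminescence reading. Line: DT40 Tdp1-/- complemented with hTDP1; camptothecin omitted.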
Of the large screens only hits and unclear results are named; the others gave an inactive call; ! = repeats disagree. Unless noted, the call rests on the fitted dose curve; in most records, active means well fitted curve in the direction sought with a large enough effect; inconclusive means small, poorly fitted or top-dose-only effect, or another doubt; inactive means no such curve, though single readings can be large; an effect the other way counts as inactive or inconclusive.

CCC(C)[C@@H](N)C(=O)N/N=C/c1cccc2nccnc12 (stereo partly specified)	TDP1 cell noCPT inconclusive
O=C(c1cc(-c2ccc(F)cc2)nc2ccccc12)N1CCN(C2CCS(=O)(=O)C2)CC1 (stereo unspecified)	DT40 TDP1 CPT inconclusive
C=C1NN(CC2CC2)C(=O)N1c1ccc(OCc2ccccc2)cc1	DT40 TDP1 CPT inconclusive, TDP1 cell noCPT 13µM (no result: IL-1B inflam inh, ELG1 DNA repair, HT1080-NT tox, HT1080 IDH1KD tx)
CCN(CC)c1ccc(NC(=O)c2cc(CN3CCCC3)on2)c(C)c1	DT40 TDP1 CPT 16.4µM, TDP1 cell noCPT 13µM (no result: IL-1B inflam inh, ELG1 DNA repair, HT1080-NT tox, HT1080 IDH1KD tx)
COc1cccc(-c2cnc(C(O)c3cc(C)cc(C)c3)[nH]2)c1 (stereo unspecified)	DT40 TDP1 CPT inconclusive, TDP1 cell noCPT inconclusive (no result: ELG1 DNA repair)
COc1ccc(S(=O)(=O)NCc2ccc(F)cc2)cc1OC	none
CC1(C)Oc2ccc3ccc(=O)oc3c2/C(=C/Nc2ccc(O)cc2)C1=O	IL-1B inflam inh -81, ELG1 DNA repair inconclusive, HT1080-NT tox inconclusive, TDP1 cell noCPT inconclusive
O=c1cc(C(F)(F)F)[nH]c2ccc(C(F)(F)F)cc12	IL-1B inflam inh inconclusive, ELG1 DNA repair inconclusive, HT1080-NT tox inconclusive, DT40 TDP1 CPT 7.31µM, HT1080 IDH1KD tx inconclusive, TDP1 cell noCPT 0.731µM
CNC(=S)N(CCc1c(C)[nH]c2ccc(OC)cc12)Cc1ccco1	TDP1 cell noCPT inconclusive
CC(C)COC(=O)N1CCCCC1c1cc(C(=O)Nc2ccc3c(c2)OCO3)no1 (stereo unspecified)	none (no result: ELG1 DNA repair)
COC(=O)c1ccc(C(=O)OC)c(NC(=O)CN2CCN(c3ccccc3OC)CC2)c1	ELG1 DNA repair inconclusive, DT40 TDP1 CPT inconclusive, TDP1 cell noCPT 25.9µM
CN1CCc2c(sc3nc(SCC(N)=O)n(-c4ccc(Cl)cc4)c(=O)c23)C1	ELG1 DNA repair inconclusive, DT40 TDP1 CPT inconclusive, TDP1 cell noCPT 23µM
CC(=O)Nc1ccc(Sc2ccc([N+](=O)[O-])o2)cc1	IL-1B inflam inh -97.3, HT1080-NT tox 4.11µM, DT40 TDP1 CPT 2.59µM, HT1080 IDH1KD tx 5.8µM, TDP1 cell noCPT 2.59µM (no result: ELG1 DNA repair)
COc1ccc(NC(=S)N2CCN(C(c3ccccc3)c3ccccc3)CC2)cc1OC	ELG1 DNA repair inconclusive
C[C@H](CO)N1C[C@H](C)[C@@H](CN(C)C(=O)Nc2ccc3c(c2)OCO3)Oc2c(NC(=O)Nc3ccc4c(c3)OCO4)cccc2C1=O	ELG1 DNA repair inconclusive, DT40 TDP1 CPT 16.4µM, TDP1 cell noCPT 23.1µM
Cc1cccc(/C(N)=N/OC(=O)CCCc2ccccc2)c1	none
CC1(C)CC(=O)C2=C(C1)OC(N)=C(C#N)C2Cc1ccccc1 (stereo unspecified)	none
CCOCCn1c(CN2CCc3ccccc3C2)nc2c1c(=O)n(C)c(=O)n2C	ELG1 DNA repair inconclusive, DT40 TDP1 CPT 23µM, TDP1 cell noCPT 10µM
O=C(CSc1nc2ccccc2o1)c1ccccc1	ELG1 DNA repair inconclusive
CCSc1nc2sc3c(c2c(=O)n1-c1ccccc1C)CCN(C)C3	DT40 TDP1 CPT inconclusive, TDP1 cell noCPT 29µM
CC1CN(C(=S)SCC(=O)c2ccc([N+](=O)[O-])cc2)CC(C)O1 (stereo unspecified)	DT40 TDP1 CPT 2.59µM, TDP1 cell noCPT 5.17µM
CC(=O)OCC(=O)C1(O)CCC2C3CC(C)C4=CC(=O)C=CC4(C)C3(F)C(O)CC21C (stereo unspecified)	HT1080 IDH1KD tx inconclusive (no result: IL-1B inflam inh, ELG1 DNA repair)
NC(=S)N/N=C/c1ccc(-c2cccc([N+](=O)[O-])c2)o1	DT40 TDP1 CPT 5.2µM, TDP1 cell noCPT 3.7µM
CCOc1ccc(NC(=O)CSc2ncc3c(n2)-c2ccc(Cl)cc2N(Cc2ccccc2)S3(=O)=O)cc1	none (no result: IL-1B inflam inh, ELG1 DNA repair, HT1080-NT tox, HT1080 IDH1KD tx)
CC(C)(C)OC(=O)NCCCCCNC(=O)c1nc[nH]c1C(=O)N1CCN(C(=O)OC(C)(C)C)CC1	ELG1 DNA repair inconclusive, DT40 TDP1 CPT inconclusive, TDP1 cell noCPT 16.4µM
O=[N+]([O-])c1ccc(COc2cccc(CN3CCOCC3)c2)cc1	DT40 TDP1 CPT 18.4µM, TDP1 cell noCPT 23.1µM (no result: ELG1 DNA repair)
O=C(NC1CCN(S(=O)(=O)c2ccc(F)cc2)CC1)c1cccnc1	none
CC(=O)NCCNc1nc2c(-c3ccc(C)cc3)nnn2c2ccccc12	none (no result: IL-1B inflam inh, ELG1 DNA repair, HT1080-NT tox, HT1080 IDH1KD tx)
COc1cccc(-c2nn(-c3ccccc3)cc2CN2CCCO2)c1	ELG1 DNA repair inconclusive
COc1ccc(C(=O)Nc2ccc3nc(SCC(=O)N4CCc5ccccc54)sc3c2)cc1	DT40 TDP1 CPT 2.9µM, TDP1 cell noCPT 5.2µM (no result: IL-1B inflam inh, ELG1 DNA repair, HT1080-NT tox, HT1080 IDH1KD tx)
CCCCSc1nc2sc3c(c2c(=O)n1-c1ccccc1)CCN(C)C3	ELG1 DNA repair inconclusive, DT40 TDP1 CPT 9.2µM, TDP1 cell noCPT 7.3µM
Cc1cc(C)c2c3c(sc2n1)C(c1cccc(F)c1)C(C#N)=C(N)O3 (stereo unspecified)	IL-1B inflam inh -79, DT40 TDP1 CPT inconclusive, TDP1 cell noCPT 16µM
O=S(=O)(/C=C/c1ccccc1)N1CCC(n2c(C3CCCO3)nc3cccnc32)CC1 (stereo unspecified)	none (no result: IL-1B inflam inh, ELG1 DNA repair, HT1080-NT tox, HT1080 IDH1KD tx)

Screening data deposited in PubChem by National Center for Advancing Translational Sciences (NCATS).
